Measured values reported in PubChem BioAssay (NCATS).
Records with an inconclusive call do not appear. The source made the active and inactive calls. Calls follow the shape of the dose curve; as a rule, active = well fitted inhibition curve with a large enough effect; inconclusive = small, poorly fitted or top-dose-only effect; inactive = flat fitted curve, though single readings scatter.

Experiments:
[1] = qHTS profiling for inhibitors of Plasmodium falciparum proliferation (AID 504749);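 also: 0% = DMSO vehicle and full inhibition = artemisinin control; nearly all actives have a fitted effect of over 60% in size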; conditions: P. falciparum in erythrocytes, SYBR Green DNA, 72 h, at 28.7 µM (top of the series)
In short: (§1)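 SYBR Green fluorescence (ex 485 nm, em 535 nm) reports parasite DNA after 72 h compound exposure of infected red cells at 0.3% parasitemia, 2.5% hematocrit; signal normalized to 0.29 uM artemisinin and vehicle wells.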

3D7 = assay: as above; conditions: P. falciparum in erythrocytes, SYBR Green DNA, 72 h; series mostly up to 28.7 µM
In short: as §1

7G8 = assay: as above; conditions: P. falciparum in erythrocytes, SYBR Green DNA, 72 h; series mostly up to 28.7 µM
In short: as §1

AA1029 = assay: as above; conditions: P. falciparum in erythrocytes, SYBR Green DNA, 72 h; series mostly up to 28.7 µM
In short: as §1

AS120 = assay: as above; conditions: P. falciparum in erythrocytes, SYBR Green DNA, 72 h; series mostly up to 28.7 µM
In short: as §1

ATS189 = assay: as above; conditions: P. falciparum in erythrocytes, SYBR Green DNA, 72 h; series mostly up to 28.7 µM
In short: as §1

ATS95 = assay: as above; conditions: P. falciparum in erythrocytes, SYBR Green DNA, 72 h; series mostly up to 28.7 µM
In short: as §1

C2A = assay: as above; conditions: P. falciparum in erythrocytes, SYBR Green DNA, 72 h; series mostly up to 28.7 µM
In short: as §1

CP185 = assay: as above; conditions: P. falciparum in erythrocytes, SYBR Green DNA, 72 h; series mostly up to 28.7 µM
In short: as §1

CP191 = assay: as above; conditions: P. falciparum in erythrocytes, SYBR Green DNA, 72 h; series mostly up to 28.7 µM
In short: as §1

CP192 = assay: as above; conditions: P. falciparum in erythrocytes, SYBR Green DNA, 72 h; series mostly up to 28.7 µM
In short: as §1

CCCCCCCCCCCCCCCCCCCCCC(=O)Nc1ccn([C@@H]2O[C@H](CO)[C@@H](O)[C@@H]2O)c(=O)n1
inactive: activity, negative = inhibition ([1]; parasite line A) 4.02% | activity, negative = inhibition ([1]; parasite line B) 6.88% | Potency (3D7) | Potency (7G8) | Potency (AA1029) | Potency (AS120) | Potency (ATS189) | Potency (ATS95) | Potency (C2A) | Potency (CP185) | Potency (CP191) | Potency (CP192)

O=S(=O)(O)CC(S)CS (stereo not given)
inactive: activity, negative = inhibition ([1]; parasite line A) 14.3% | activity, negative = inhibition ([1]; parasite line B) -2.53% | Potency (3D7) | Potency (7G8) | Potency (AA1029) | Potency (AS120) | Potency (ATS189) | Potency (ATS95) | Potency (C2A) | Potency (CP185) | Potency (CP191) | Potency (CP192)

COc1ccc(/C=C/C(=O)OCCC(C)C)cc1
inactive: activity, negative = inhibition ([1]; parasite line A) 6.28% | activity, negative = inhibition ([1]; parasite line B) 14.5% | Potency (3D7) | Potency (7G8) | Potency (AA1029) | Potency (AS120) | Potency (ATS189) | Potency (ATS95) | Potency (C2A) | Potency (CP185) | Potency (CP191) | Potency (CP192)

COc1ccc(C(=O)CCC(=O)O)c2ccccc12
inactive: activity, negative = inhibition ([1]; parasite line A) 16.4% | activity, negative = inhibition ([1]; parasite line B) 8.35% | Potency (3D7) | Potency (7G8) | Potency (AA1029) | Potency (AS120) | Potency (ATS189) | Potency (ATS95) | Potency (C2A) | Potency (CP185) | Potency (CP191) | Potency (CP192)

CN(C)C=Nc1c(I)cc(I)c(CCC(=O)O)c1I
inactive: activity, negative = inhibition ([1]; parasite line A) 0.723% | activity, negative = inhibition ([1]; parasite line B) 1.95% | Potency (3D7) | Potency (7G8) | Potency (AA1029) | Potency (AS120) | Potency (ATS189) | Potency (ATS95) | Potency (C2A) | Potency (CP185) | Potency (CP191) | Potency (CP192)

CCOC(C)OCC
inactive: activity, negative = inhibition ([1]; parasite line A) -1.66% | activity, negative = inhibition ([1]; parasite line B) -9.74% | Potency (3D7) | Potency (7G8) | Potency (AA1029) | Potency (AS120) | Potency (ATS189) | Potency (ATS95) | Potency (C2A) | Potency (CP185) | Potency (CP191) | Potency (CP192)

CC12CCC(C1)C(C)(C)C2=O (stereo not given)
inactive: activity, negative = inhibition ([1]; parasite line A) 8.34% | activity, negative = inhibition ([1]; parasite line B) 10.9% | Potency (3D7) | Potency (7G8) | Potency (AA1029) | Potency (AS120) | Potency (ATS189) | Potency (ATS95) | Potency (C2A) | Potency (CP185) | Potency (CP191) | Potency (CP192)

CC(C)=CCC/C(C)=C/CC/C(C)=C/CC/C=C(\C)CC/C=C(\C)CCC=C(C)C
inactive: activity, negative = inhibition ([1]; parasite line A) 0.919% | activity, negative = inhibition ([1]; parasite line B) 12.5% | Potency (3D7) | Potency (7G8) | Potency (AA1029) | Potency (AS120) | Potency (ATS189) | Potency (ATS95) | Potency (C2A) | Potency (CP185) | Potency (CP191) | Potency (CP192)

O=C(O)[C@H]1C(=CCO)O[C@H]2CC(=O)N12
inactive: activity, negative = inhibition ([1]; parasite line A) 6.84% | activity, negative = inhibition ([1]; parasite line B) 1.77% | Potency (3D7) | Potency (7G8) | Potency (AA1029) | Potency (AS120) | Potency (ATS189) | Potency (ATS95) | Potency (C2A) | Potency (CP185) | Potency (CP191) | Potency (CP192)

CC(C)[C@@H](N)C(=O)O
inactive: activity, negative = inhibition ([1]; parasite line A) 1.17% | activity, negative = inhibition ([1]; parasite line B) 12.2% | Potency (3D7) | Potency (7G8) | Potency (AA1029) | Potency (AS120) | Potency (ATS189) | Potency (ATS95) | Potency (C2A) | Potency (CP185) | Potency (CP191) | Potency (CP192)

O=C1CCC(=O)N1CO
inactive: activity, negative = inhibition ([1]; parasite line A) -2.35% | activity, negative = inhibition ([1]; parasite line B) 7.84% | Potency (3D7) | Potency (7G8) | Potency (AA1029) | Potency (AS120) | Potency (ATS189) | Potency (ATS95) | Potency (C2A) | Potency (CP185) | Potency (CP191) | Potency (CP192)

O=C(O)c1cc(N=Nc2ccc(O)c(C(=O)O)c2)ccc1O
inactive: activity, negative = inhibition ([1]; parasite line A) 9.5% | activity, negative = inhibition ([1]; parasite line B) 11.5% | Potency (3D7) | Potency (7G8) | Potency (AA1029) | Potency (AS120) | Potency (ATS189) | Potency (ATS95) | Potency (C2A) | Potency (CP185) | Potency (CP191) | Potency (CP192)

NC(N)=O
inactive: activity, negative = inhibition ([1]; parasite line A) 0.0876% | activity, negative = inhibition ([1]; parasite line B) -2.3% | Potency (3D7) | Potency (7G8) | Potency (AA1029) | Potency (AS120) | Potency (ATS189) | Potency (ATS95) | Potency (C2A) | Potency (CP185) | Potency (CP191) | Potency (CP192)

CC(=O)N[C@@H]1C(O[C@H]2O[C@H](C(=O)O)C(O)[C@H](O)[C@H]2O)[C@H](O)[C@@H](CO)O[C@H]1O[C@@H]1C(C(=O)O)O[C@@H](O[C@H]2[C@H](O)[C@@H](CO)OC(O)[C@@H]2NC(C)=O)[C@H](O)[C@H]1O (stereo not given in full)
inactive: activity, negative = inhibition ([1]; parasite line A) 0.279% | activity, negative = inhibition ([1]; parasite line B) 2.2% | Potency (3D7) | Potency (7G8) | Potency (AA1029) | Potency (AS120) | Potency (ATS189) | Potency (ATS95) | Potency (C2A) | Potency (CP185) | Potency (CP191) | Potency (CP192)

O=C(CCCCCCCCCCCCC1CCCC1)Nc1ccc(S(=O)(=O)c2ccc(NC(=O)CCCCCCCCCCCCC3CCCC3)cc2)cc1
inactive: activity, negative = inhibition ([1]; parasite line A) -2.51% | activity, negative = inhibition ([1]; parasite line B) 13.1% | Potency (3D7) | Potency (7G8) | Potency (AA1029) | Potency (AS120) | Potency (ATS189) | Potency (ATS95) | Potency (C2A) | Potency (CP185) | Potency (CP191) | Potency (CP192)
